Experimental data reported in PubChem BioAssay (NCATS).
Records with an inconclusive call do not appear. Calls of active or inactive are those of the source. Unless noted, calls come from the whole dose curve; as a rule, active = well fitted curve in the direction sought with a large enough effect; inconclusive = small, poorly fitted or top-dose-only effect, or another doubt; inactive = no such curve, though single readings can be large; an effect the other way counts as inactive or inconclusive.

Key:
[1] = qHTS for Inhibitors of Plasmodium falciparum (DD2) proliferation (AID 504314); note: potency is the fitted concentration of half-maximal effect;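 for activity, negative = inhibition: parasite DNA measured by SYBR Green fluorescence after red cell lysis; plate controls were DMSO vehicle for no effect and artemisinin wells for full effect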
In short: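 Fluorescence read-out (ex 485/em 535 nm) of SYBR Green-stained parasite DNA quantifies intraerythrocytic growth. Cultures at 0.3% parasitemia and 2.5% hematocrit were treated for 72 h; data normalized to DMSO and 0.29 uM artemisinin wells.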

[2] = qHTS for Inhibitors of Plasmodium falciparum (7G8) proliferation (AID 504316); note: nearly all actives have a fitted effect of over 65% in size; note: potency is the fitted concentration of half-maximal effect;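 for activity change, negative = inhibition: series mostly up to about 6.7 µM; 0% = DMSO vehicle and -100% = 0.29 µM artemisinin full kill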
In short: (§1)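 Erythrocytes infected with P. falciparum line (0.3% parasitemia, 2.5% hematocrit final) incubated with compounds 72 h at 37 °C, 5% CO2; SYBR Green lysis buffer added, fluorescence read next day. Normalized to 0.29 uM artemisinin and DMSO.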

[3] = qHTS for Inhibitors of Plasmodium falciparum (CP250) proliferation (AID 504320);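 note: plate controls were DMSO vehicle for no effect and 0.29 µM artemisinin control for full effect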
In short: as §1

[4] = biological target: Atrial natriuretic peptide receptor 1 (Homo sapiens) (UniProt P16066); assay: Natriuretic polypeptide receptor (hNpr1) antagonism - Pilot CMLD screen (AID 1347052; calls by dose curve;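 note: HEK293 cells with hNpr1 stimulated by hNppA peptide at 0.1 nM; cGMP level read as GloSensor luciferase luminescence after agonist stimulation; series mostly up to about 9.2 µM; % is set by controls: 0 for no effect and ±100 for the full control effect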)
Atrial natriuretic peptide receptor 1 (Homo sapiens), sequence (P16066 whole entry, looked up): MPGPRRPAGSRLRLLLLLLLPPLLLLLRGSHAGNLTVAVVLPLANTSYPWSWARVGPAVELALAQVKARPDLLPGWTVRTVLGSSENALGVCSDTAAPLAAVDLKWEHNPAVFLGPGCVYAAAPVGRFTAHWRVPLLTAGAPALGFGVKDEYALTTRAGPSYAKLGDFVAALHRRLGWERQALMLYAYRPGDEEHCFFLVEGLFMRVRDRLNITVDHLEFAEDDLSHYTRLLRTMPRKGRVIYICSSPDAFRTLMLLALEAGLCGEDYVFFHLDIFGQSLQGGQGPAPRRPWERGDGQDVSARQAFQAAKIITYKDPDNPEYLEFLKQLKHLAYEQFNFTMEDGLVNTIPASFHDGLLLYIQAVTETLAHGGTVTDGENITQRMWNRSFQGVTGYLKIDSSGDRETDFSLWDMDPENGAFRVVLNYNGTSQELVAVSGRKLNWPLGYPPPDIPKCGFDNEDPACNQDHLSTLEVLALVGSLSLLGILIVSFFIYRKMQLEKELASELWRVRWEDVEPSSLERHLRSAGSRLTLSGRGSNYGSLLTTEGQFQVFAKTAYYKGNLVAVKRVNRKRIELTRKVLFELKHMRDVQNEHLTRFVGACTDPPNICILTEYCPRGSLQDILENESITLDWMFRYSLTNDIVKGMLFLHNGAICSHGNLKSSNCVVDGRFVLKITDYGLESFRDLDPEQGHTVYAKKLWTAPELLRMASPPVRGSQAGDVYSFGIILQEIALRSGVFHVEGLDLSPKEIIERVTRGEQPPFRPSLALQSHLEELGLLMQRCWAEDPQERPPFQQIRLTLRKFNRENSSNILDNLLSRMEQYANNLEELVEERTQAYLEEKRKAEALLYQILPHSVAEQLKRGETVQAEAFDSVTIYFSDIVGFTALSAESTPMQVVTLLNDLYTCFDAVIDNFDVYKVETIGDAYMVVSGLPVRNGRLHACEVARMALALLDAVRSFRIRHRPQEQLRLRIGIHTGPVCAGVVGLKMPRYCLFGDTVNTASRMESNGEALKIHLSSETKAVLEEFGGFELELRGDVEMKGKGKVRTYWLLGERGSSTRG

[5] = qHTS for Inhibitors of Plasmodium falciparum (HB3) proliferation (AID 504318); note: nearly all actives have a fitted effect of over 60% in size; note: potency is the fitted concentration of half-maximal effect;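 for activity change, negative = inhibition: 0% = DMSO vehicle and -100% = artemisinin control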
In short: as §1

[6] = biological target: Cytochrome P450 2C9 (Homo sapiens) (UniProt P11712); assay: qHTS Assay for Inhibitors and Substrates of Cytochrome P450 2C9 (AID 883); note: % is set by controls: 0 for no effect and ±100 for the full control effect; nearly all actives have a fitted effect of over 60% in size
Cytochrome P450 2C9 (Homo sapiens), sequence (P11712 whole entry, looked up): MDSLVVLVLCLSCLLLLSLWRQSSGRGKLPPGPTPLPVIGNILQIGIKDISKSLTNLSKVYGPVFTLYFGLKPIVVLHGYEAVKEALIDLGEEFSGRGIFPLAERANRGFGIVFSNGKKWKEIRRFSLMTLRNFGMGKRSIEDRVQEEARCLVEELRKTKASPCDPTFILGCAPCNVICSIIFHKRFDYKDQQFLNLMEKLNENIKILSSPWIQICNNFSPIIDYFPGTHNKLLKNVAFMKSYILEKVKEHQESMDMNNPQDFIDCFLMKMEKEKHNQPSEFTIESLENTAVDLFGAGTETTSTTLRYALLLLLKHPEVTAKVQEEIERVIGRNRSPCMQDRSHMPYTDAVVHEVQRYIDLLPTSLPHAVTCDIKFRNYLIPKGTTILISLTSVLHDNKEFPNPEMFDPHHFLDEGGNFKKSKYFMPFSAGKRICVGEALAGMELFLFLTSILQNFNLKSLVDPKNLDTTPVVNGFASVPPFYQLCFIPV
In short: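 Human CYP2C9 (10nM) hydroxylated Luciferin-H (100uM, at its KM) to luciferin in 25mM KPO4. Compound was preincubated 10 min at 37C, then NADPH regeneration started a 60 min reaction at 37C. Luminescence was read after detection reagent, normalized to 57uM sulphaphenazole.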

[7] = biological target: Cytochrome P450 3A4 (Homo sapiens) (UniProt P08684); assay: qHTS Assay for Inhibitors and Substrates of Cytochrome P450 3A4 (AID 884); note: series mostly up to about 57 µM; % is set by controls: 0 for no effect and ±100 for the full control effect; nearly all actives have a fitted effect of over 50% in size
Cytochrome P450 3A4 (Homo sapiens), sequence (P08684 whole entry, looked up): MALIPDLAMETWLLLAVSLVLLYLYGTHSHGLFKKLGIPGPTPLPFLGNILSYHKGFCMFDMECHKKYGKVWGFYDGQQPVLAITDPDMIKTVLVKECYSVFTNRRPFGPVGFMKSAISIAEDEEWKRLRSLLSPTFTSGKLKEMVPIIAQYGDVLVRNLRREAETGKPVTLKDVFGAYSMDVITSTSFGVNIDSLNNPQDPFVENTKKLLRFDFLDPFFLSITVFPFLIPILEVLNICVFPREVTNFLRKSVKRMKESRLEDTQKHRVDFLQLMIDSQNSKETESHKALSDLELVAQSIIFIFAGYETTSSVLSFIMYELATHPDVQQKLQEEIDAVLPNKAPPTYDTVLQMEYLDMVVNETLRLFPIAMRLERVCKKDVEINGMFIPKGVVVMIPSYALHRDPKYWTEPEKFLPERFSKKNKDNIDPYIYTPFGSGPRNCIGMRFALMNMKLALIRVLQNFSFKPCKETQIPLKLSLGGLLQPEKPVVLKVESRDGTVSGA
In short: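 20 nM human CYP3A4 with 25 uM Luciferin-PPXE (at KM) in 200 mM KPO4, preincubated 10 min with compound; NADPH regeneration started a 60 min RT reaction. Luciferin detected by luminescence, normalized to 57 uM ketoconazole as full inhibition.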

[8] = biological target: Cytochrome P450 2D6 (Homo sapiens) (UniProt P10635); assay: qHTS Assay for Inhibitors and Substrates of Cytochrome P450 2D6 (AID 891);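 note: luciferin methyl ether substrate demethylated by CYP2D6 with NADPH regeneration; % is set by controls: 0 for no effect and ±100 for the full control effect; nearly all actives have a fitted effect of over 60% in size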
Cytochrome P450 2D6 (Homo sapiens), sequence (P10635 whole entry, looked up): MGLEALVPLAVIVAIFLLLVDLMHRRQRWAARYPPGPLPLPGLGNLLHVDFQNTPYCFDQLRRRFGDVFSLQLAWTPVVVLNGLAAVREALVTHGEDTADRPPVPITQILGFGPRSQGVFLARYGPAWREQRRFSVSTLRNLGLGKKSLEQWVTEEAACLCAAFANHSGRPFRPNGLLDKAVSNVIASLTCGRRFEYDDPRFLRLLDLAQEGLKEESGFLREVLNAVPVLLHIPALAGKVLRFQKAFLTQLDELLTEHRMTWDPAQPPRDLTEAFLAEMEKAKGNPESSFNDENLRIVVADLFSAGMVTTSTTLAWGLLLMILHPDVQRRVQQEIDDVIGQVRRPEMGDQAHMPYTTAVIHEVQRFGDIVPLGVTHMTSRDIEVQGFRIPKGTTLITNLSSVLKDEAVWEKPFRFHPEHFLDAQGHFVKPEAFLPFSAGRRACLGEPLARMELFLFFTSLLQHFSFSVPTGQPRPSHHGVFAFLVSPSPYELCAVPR
In short: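 Human CYP2D6 (5 nM) with 30 uM Luciferin-ME EGE (at Km) in 100 mM KPO4, compound preincubated 10 min, then NADPH regeneration system for 60 min at room temperature. Luciferin read by luminescence; normalized to 1.43 uM quinidine.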

[9] = biological target: Cytochrome P450 2C19 (Homo sapiens) (UniProt P33261); assay: qHTS Assay for Inhibitors and Substrates of Cytochrome P450 2C19 (AID 899); note: % is set by controls: 0 for no effect and ±100 for the full control effect; nearly all actives have a fitted effect of over 60% in size
Cytochrome P450 2C19 (Homo sapiens), sequence (P33261 whole entry, looked up): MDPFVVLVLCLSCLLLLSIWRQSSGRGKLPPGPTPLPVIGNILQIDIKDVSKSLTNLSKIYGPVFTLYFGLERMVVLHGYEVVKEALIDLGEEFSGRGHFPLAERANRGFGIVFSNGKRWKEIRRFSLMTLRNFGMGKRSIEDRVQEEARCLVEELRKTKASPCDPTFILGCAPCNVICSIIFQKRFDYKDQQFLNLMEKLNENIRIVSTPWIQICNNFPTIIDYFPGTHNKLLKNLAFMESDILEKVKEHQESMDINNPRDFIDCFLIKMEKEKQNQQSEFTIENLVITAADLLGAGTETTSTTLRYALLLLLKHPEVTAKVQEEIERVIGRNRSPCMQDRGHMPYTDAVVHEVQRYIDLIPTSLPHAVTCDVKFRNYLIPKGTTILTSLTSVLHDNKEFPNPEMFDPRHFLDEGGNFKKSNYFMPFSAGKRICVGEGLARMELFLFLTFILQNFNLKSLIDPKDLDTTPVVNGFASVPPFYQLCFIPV
In short: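 Human CYP2C19 (5nM) with Luciferin-H EGE at 10uM (its KM) in 50mM KPO4 was preincubated with compound for 10 min at 37C. NADPH regeneration started a 60 min 37C reaction. Luciferin was read by luminescence, normalized to 57uM ketoconazole.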

[10] = qHTS for Inhibitors of Plasmodium falciparum (GB4) proliferation (AID 504315); note: potency is the fitted concentration of half-maximal effect; nearly all actives have a fitted effect of over 50% in size
In short: as §1

COC1(C#C[C@@H]2C=C[C@H](OC(C)=O)[C@@H](COC(C)=O)O2)CCCCC1
inactive: Potency [1] | Potency [2] | Potency [3] | Potency [4]

COc1cc2c(cc1OC)[C@@H]1O[C@](CCCCN3C(=O)c4ccccc4C3=O)(C2)OC2=C1C(=O)OC1(CCCCC1)C2
inactive: Potency [3] | Potency [4]
active: Potency [1] 1690 nM | Potency [5] 1900 nM

C=CC[C@@H]1C=C[C@H](ON=C2c3cc(OC)ccc3O[C@H](c3cccc(OC)c3)[C@@H]2O)[C@H](CO)O1
inactive: Potency [1] | Potency [5] | Potency [3] | Potency [4]

CCCCc1cc2c(cn1)=C(OC(=O)c1cnc3ccccc3n1)C(C)(OC(=O)CC)C(=O)C=2 (stereo unspecified)
inactive: activity, negative = inhibition [1] 2.28% [at 1.12 µM] | Potency [3] | Potency [4]
active: Potency [2] 1690 nM

COC(=O)[C@H]1[C@@H](c2ccccc2)NC(=O)O[C@@H]1C
inactive: Potency [1] | Potency [5] | Potency [3] | Potency [4]

COc1ccc(C=CN(CCc2ccc(OC)c(OC)c2)C(=O)c2ccccn2)cc1
inactive: Potency [1] | Potency [5] | Potency [3] | Potency [4]

CC(CCN1CCc2nc(-c3ccccc3)c(-c3ccccc3)cc2C1)=NOC[C@@H](O)[C@H]1O[C@@H]2OC(C)(C)O[C@H]2[C@@H]1O
inactive: Potency [1] | Potency [3] | Potency [4]
active: Potency [2] 1900 nM

C[C@@H]1CC2=CCCC2[C@]2(O1)C(=O)N(Cc1ccc(Br)cc1)c1cccc(Br)c12 (stereo partly specified)
inactive: Potency [1] | Potency [2] | Potency [3] | Potency [4]

CC(C)=CCCC(C)=CCON=C1C[C@@H](O)[C@@H](O)[C@@H]2[C@H]3C(=O)N(c4ccc(F)cc4F)C(=O)[C@@H]3CC[C@H]12
inactive: Potency [1] | Potency [5] | Potency [3] | Potency [4]

CC1=C[C@@H](COCc2ccccc2)O[C@@]2(C1)C(=O)N(Cc1ccc(Br)cc1)c1ccccc12
inactive: Potency [1] | Potency [2] | Potency [3] | Potency [4]

C[C@@H](ON=C1[C@H]2CCn3c(=O)n(-c4ccccc4)c(=O)n3[C@@H]2[C@H](O)[C@@H]2O[C@H]12)c1cn([C@@H]2COC[C@@H]2O)nn1
inactive: Potency [1] | Potency [5] | Potency [3] | Potency [4]

O=C(NN=C1C[C@@H](O)[C@H](O)[C@H]2[C@@H]3C(=O)N(C4CCCCC4)C(=O)[C@@H]3CC[C@@H]12)OCc1ccccc1
inactive: Potency [1] | Potency [2] | Potency [3] | Potency [4]

CCN1C(=O)[C@@H]2[C@H]3[C@H](O)[C@H](O)CC(=NOC[C@@H](O)[C@H]4O[C@@H]5OC(C)(C)O[C@H]5[C@@H]4O)[C@@H]3CC[C@H]2C1=O
inactive: Potency [1] | Potency [5] | Potency [3] | Potency [4]

CC1(O)C(=O)C=C2C=C(CCCCOCc3ccccc3)OC=C2C1=O (stereo unspecified)
inactive: activity change, negative = inhibition [6] -27.6% [at 11.4 µM] | activity change, negative = inhibition [7] -25.3% [at 11.4 µM] | activity change, negative = inhibition [8] -3.73% [at 11.4 µM] | activity, negative = inhibition [9] -23.3% [at 11.4 µM] | Potency [1] | Potency [2] | Potency [4]

C=CCC12C=C(OC)C(=O)C(C1=O)C1c3ccccc3CC12 (stereo unspecified)
inactive: Potency [1] | Potency [5] | Potency [4]

C=C(C)CCCN1C=C(C(=O)OCC)C(c2ccccc2)NC1=O (stereo unspecified)
inactive: Potency [1] | Potency [5] | Potency [3] | Potency [4]

COC(=O)C12C[C@H](C)C3C(C)C(c4ccccc4C31)N2C(=O)C(F)(F)F (stereo partly specified)
inactive: Potency [1] | Potency [5] | Potency [3] | Potency [4]

CC(=O)OC[C@H]1O[C@H](CC=NO[C@@H](C)CN2CCCc3nc(C)c(C)cc32)C=C[C@@H]1OC(C)=O
inactive: Potency [1] | Potency [5] | Potency [3] | Potency [4]

CC1=CC[C@@H](COc2ccccc2)O[C@@]2(C1)C(=O)Nc1ccccc12
inactive: Potency [1] | Potency [5] | Potency [3] | Potency [4]

COc1ccc(-c2ccc3c(n2)CCCN3CC(O)CN2CCCc3nc(C)c(C)cc32)cc1 (stereo unspecified)
inactive: Potency [1] | Potency [5] | Potency [3] | Potency [4]

CCOC(=O)CN1C(=O)NC(c2ccc(Br)cc2)C(C(C)=O)=C1C (stereo unspecified)
inactive: Potency [1] | Potency [5] | Potency [3] | Potency [4]

C#CCCCON=C1C[C@@H](O)[C@H](O)[C@H]2[C@@H]3C(=O)N(Cc4ccc5c(c4)OCO5)C(=O)[C@@H]3CC[C@H]12
inactive: Potency [1] | Potency [3] | Potency [4]

COC(=O)N[C@H](C(C(=O)OC)=C(C)NCc1ccccc1)c1ccccc1
inactive: Potency [1] | Potency [3] | Potency [4]

CCCCCCCC1=Cc2ccccc2C(CC(=O)c2ccccc2)N1C(=O)OC (stereo unspecified)
inactive: activity, negative = inhibition [1] -4.11% [at 1.12 µM] | Potency [3] | Potency [4]

C=CCN1c2ccccc2[C@]23CCC(=O)N(CCc4ccccn4)C2=NC(C(=O)OC)=C(C(=O)OC)[C@H]13
inactive: Potency [1] | Potency [3] | Potency [4]

COc1ccc(NC(=O)N2CCc3nc(-c4ccc(OC)cc4C)c4c(c3C2)CO[C@@H](c2ccccc2)C4)cc1
inactive: Potency [1] | Potency [3] | Potency [4]

C=CC[C@@H]1C=C[C@@H](Oc2ccc(OC)cc2)[C@H](CO)O1
inactive: Potency [4]
active: Potency [10] 1510 nM

C=C(C)C1CC23C(=O)[C@]4(C(=O)c5ccccc5)C[C@@]5(C)CCC(CC2C1(C)C)(C4=O)[C@@]35OC (stereo partly specified)
inactive: Potency [1] | Potency [3] | Potency [4]
